In PubChem BioAssay (Tox21):
Several values for one entry are separate records, joined by “and”; a condition that tells them apart may be missing. Equal entries are not always repeated. Results filed as inconclusive are left out. Activity calls are given as the source filed them. Calls come from the whole dose curve; as a rule, active = well fitted curve in the direction sought with a large enough effect in the repeat runs; inconclusive = weak or mixed curves; inactive = no such curve, though single readings can be large; an effect the other way counts as inactive or inconclusive.

Assays:
[1] = qHTS RealTime-Glo MT Cell Viability Assay in HEK293 cells - 16 hour (AID 1224872); note: nearly all actives have a fitted effect of over 50% in size
Procedure, shortened: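 Nonlytic real-time viability readout: viable cells convert prosubstrate to NanoLuc substrate, giving luminescence proportional to live cell number. HEK293, 600 cells/well, compound added after 5 h, continuous culture at 37 C.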

[2] = qHTS RealTime-Glo MT Cell Viability Assay in HepG2 cells - 8 hour (AID 1224873); note: nearly all actives have a fitted effect of over 55% in size
Procedure, shortened: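 HepG2 cells (600/well) mixed with RealTime-Glo MT reagent, settled 5 h at 37 C/5% CO2 before compound addition. Nonlytic NanoLuc luminescence from viable-cell prosubstrate reduction read repeatedly during 40 h treatment at 37 C.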

[3] = qHTS RealTime-Glo MT Cell Viability Assay in HEK293 cells - 40 hour (AID 1224874); settings: RealTime-Glo luminescence; max response: stronger effect = lower value; note: nearly all actives have a fitted effect of over 50% in size
Procedure, shortened: (§1)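 Tox21 screen in HEK293 using RealTime-Glo MT chemistry, with cells and reagent co-dispensed. Luminescence proportional to viable cell number was captured at intervals during 40 h compound exposure at 37 C.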

[4] = A CellTox Green Cytotoxicity Assay to monitor cytotoxicity in HEK293 cells - 24 hour (AID 1224875); note: nearly all actives have a fitted effect of over 45% in size
Procedure, shortened: (§2)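 Seeding of HEK293 cells together with cytotoxicity dye preceded a 5 h incubation at 37 C/5% CO2. Test compounds in DMSO were then added and fluorescence monitored across 40 h.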

[5] = A CellTox Green Cytotoxicity Assay to monitor cytotoxicity in HepG2 cells - 16 hour (AID 1224876); note: nearly all actives have a fitted effect of over 45% in size
Procedure, shortened: (§3)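 Nonlytic assay: viable cells exclude the dye, so fluorescence scales with cell death. HepG2 at 600 cells/well, compounds added after 5 h, signal read across 40 h.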

[6] = qHTS RealTime-Glo MT Cell Viability Assay in HepG2 cells - 32 hour (AID 1224877); note: nearly all actives have a fitted effect of over 55% in size
Procedure, shortened: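 Luminescence read-out: viable HepG2 cells reduce a prosubstrate to a NanoLuc substrate, giving a signal proportional to live cell number. Reads taken at 0, 8, 16, 24, 32 and 40 h of compound exposure at 37 C.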

[7] = A CellTox Green Cytotoxicity Assay to monitor cytotoxicity in HepG2 cells - 24 hour (AID 1224878); note: nearly all actives have a fitted effect of over 45% in size
Procedure, shortened: as §3

[8] = A CellTox Green Cytotoxicity Assay to monitor cytotoxicity in HepG2 cells - 40 hour (AID 1224879); note: nearly all actives have a fitted effect of over 40% in size
Procedure, shortened: as §3

[9] = qHTS RealTime-Glo MT Cell Viability Assay in HEK293 cells - 0 hour (AID 1224880); note: nearly all actives have a fitted effect of over 45% in size
Procedure, shortened: as §1

[10] = A CellTox Green Cytotoxicity Assay to monitor cytotoxicity in HEK293 cells - 32 hour (AID 1224881); note: nearly all actives have a fitted effect of over 40% in size
Procedure, shortened: as §2
% is set by controls: 0 for no effect and ±100 for the full control effect; potency is the fitted concentration of half-maximal effect.

C/C=C/CO
inactive: Potency [1] | Potency [2] | max response [3] 8.59% | Potency [4] | Potency [5] | Potency [6] | Potency [7] | Potency [8] | Potency [9] | Potency [10]

CCC(C)c1ccccc1 (stereo not drawn)
inactive: Potency [1] | Potency [2] | max response [3] 6.63% | Potency [4] | Potency [5] | Potency [6] | Potency [7] | Potency [8] | Potency [9] | Potency [10]

CC1CCCNC1 (stereo not drawn)
inactive: Potency [1] | Potency [2] | max response [3] -11.1% | Potency [4] | Potency [5] | Potency [6] | Potency [7] | Potency [8] | Potency [9] | Potency [10]

CC(C)=C1CC[C@@H](C)CC1=O
inactive: Potency [1] | Potency [2] | max response [3] 0.14% | Potency [4] | Potency [5] | Potency [6] | Potency [7] | Potency [8] | Potency [9] | Potency [10]

O=S(=O)(O)CCCN1CCOCC1
inactive: Potency [1] | Potency [2] | max response [3] 12.7% | Potency [4] | Potency [5] | Potency [6] | Potency [7] | Potency [8] | Potency [9] | Potency [10]

Cc1ccc(O)cn1
inactive: Potency [1] | Potency [2] | max response [3] -9.02% | Potency [4] | Potency [5] | Potency [6] | Potency [7] | Potency [8] | Potency [9] | Potency [10]

NCCCCCCNCCCCCCN
inactive: Potency [1] | Potency [2] | max response [3] -6.12% | Potency [4] | Potency [5] | Potency [6] | Potency [7] | Potency [8] | Potency [9] | Potency [10]

CO[Si](CCC1CCC2OC2C1)(OC)OC (stereo not drawn)
inactive: Potency [1] | Potency [2] | max response [3] 8.81% | Potency [4] | Potency [5] | Potency [6] | Potency [8] | Potency [9] | Potency [10]

[O]=[Zr]
inactive: Potency [1] | Potency [2] | max response [3] 1.9% | Potency [4] | Potency [5] | Potency [6] | Potency [8] | Potency [9] | Potency [10]

CC(C)(c1cc(Br)c(O)c(Br)c1)c1cc(Br)c(O)c(Br)c1
inactive: Potency [1] | Potency [2] | max response [3] -17.7% | Potency [4] | Potency [5] | Potency [7] | Potency [8] | Potency [9] | Potency [10]

C/C=C/C(=O)C1=C(C)CCCC1(C)C
inactive: Potency [1] | Potency [2] | max response [3] 16.6% | Potency [4] | Potency [5] | Potency [6] | Potency [7] | Potency [9] | Potency [10]

C#CC(O)CCC (stereo not drawn)
inactive: Potency [1] | Potency [2] | max response [3] 0.0439% | Potency [4] | Potency [5] | Potency [6] | Potency [8] | Potency [9] | Potency [10]

Oc1c(Br)cc(Br)c2cccnc12
inactive: Potency [1] | Potency [2] | Potency [4] | Potency [5] | Potency [6] | Potency [8] | Potency [9]
active: Potency [3] 19 µM

Cc1oc(-c2ccccc2)nc1CCOc1ccc(C[C@H](Nc2ccccc2C(=O)c2ccccc2)C(=O)O)cc1
inactive: Potency [1] | Potency [2] | max response [3] 0.495% | Potency [4] | Potency [5] | Potency [6] | Potency [9]

O=C1c2c(O)ccc(O)c2C(=O)c2c(NCCNCCO)ccc(NCCNCCO)c21
inactive: Potency [2] | Potency [4] | Potency [5] | Potency [8] | Potency [9] | Potency [10]
active: Potency [1] 848 nM | Potency [3] 0.019 µM | Potency [6] 8.49 µM

C=CC(=C)CCC=C(C)C
inactive: Potency [1] | Potency [2] | max response [3] 8.59% | Potency [4] | Potency [5] | Potency [7] | Potency [8] | Potency [9]

O=C1c2c(O)ccc([N+](=O)[O-])c2C(=O)c2c([N+](=O)[O-])ccc(O)c21
inactive: Potency [4] | Potency [5] | Potency [7] | Potency [8] | Potency [10]
active: Potency [1] 13700 nM | Potency [2] 13.7 µM | Potency [3] 24.3 µM | Potency [9] 43.2 µM

c1ccc(Sc2ccccc2)cc1
inactive: Potency [1] | Potency [2] | max response [3] 1.6% | Potency [4] | Potency [5] | Potency [6] | Potency [7] | Potency [9] | Potency [10]

CCO[Si](C)(C)OCC
inactive: Potency [1] | Potency [2] | max response [3] -0.247% | Potency [4] | Potency [5] | Potency [7] | Potency [8] | Potency [9] | Potency [10]

CCN=c1cc2oc3cc(NCC)c(C)cc3c(-c3ccccc3C(=O)OCC)c-2cc1C
inactive: Potency [9]
active: Potency [1] 8.68 µM and 6.17 µM | Potency [2] 24.5 µM and 21.9 µM | Potency [3] 614 nM and 550 nM | Potency [4] 12.3 µM and 11 µM | Potency [5] 10.9 µM and 6.17 µM | Potency [7] 19.4 µM and 5.49 µM | Potency [8] 21.8 µM and 6.17 µM | Potency [10] 10.9 µM and 11 µM

O=C(O)Cc1ccc(OCCNC[C@H](O)c2ccccc2)cc1
inactive: Potency [1] | Potency [2] | max response [3] 6.67% | Potency [4] | Potency [5] | Potency [6] | Potency [8] | Potency [9] | Potency [10]

O=C(O)CC(=O)O
inactive: Potency [1] | Potency [2] | max response [3] 11.5% | Potency [4] | Potency [5] | Potency [6] | Potency [8] | Potency [9]

Cn1cnc2ncnc(N)c21
inactive: Potency [1] | Potency [2] | max response [3] 11.2% | Potency [4] | Potency [5] | Potency [7] | Potency [8] | Potency [9] | Potency [10]

c1cc2c3c(c1)ccc1cccc(c13)C2
active: Potency [4] 56.1 µM | Potency [10] 50 µM
inactive: Potency [1] | Potency [2] | max response [3] -20.7% | Potency [5] | Potency [7] | Potency [8] | Potency [9]
